# Results: PubChem BioAssay (NCI)
# The panel holds about 83,000 compounds, 20% with a hit somewhere; the sample as a whole holds those more often.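 Cells were grown in 96-well plates and exposed to the test compound at a single concentration for 48 hours; results are reported as percent growth, with values below 10 considered active.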 A number with no mark means an inactive call. Calls of active or inactive are those of the source.
# Columns and labels:
# Experiment in all cases: NCI-60 one-dose screen, 48 h (100 = growth as untreated, 0 = no growth, -100 = all killed)
# Details in all cases: 10 µM unless noted
# [1] = test system: NCI-H23 lung
# [2] = test system: NCI-H226 lung
# [3] = test system: NCI-H322M lung
# [4] = test system: HOP-62 NSCLC
# [5] = test system: NCI-H460 lung
# [6] = test system: NCI-H522 lung
# [7] = test system: A549/ATCC NSCLC
# [8] = test system: 786-0 renal
# [9] = test system: COLO 205 colon
# [10] = test system: DU-145 prostate
# [11] = test system: K-562 leukemia
# [12] = test system: MALME-3M melanoma
# [13] = test system: MDA-MB-231 breast
# [14] = test system: RXF 393 renal
# [15] = test system: SF-268 CNS
# [16] = test system: SF-295 CNS
# [17] = test system: SF-539 CNS
# [18] = test system: UACC-257 melanoma
# [19] = test system: M14 melanoma
# [20] = test system: HCT-15 colon
Compound,growth [1],growth [2],growth [3],growth [4],growth [5],growth [6],growth [7],growth [8],growth [9],growth [10],growth [11],growth [12],growth [13],growth [14],growth [15],growth [16],growth [17],growth [18],growth [19],growth [20]
COc1ccc(C2=NN(C(=O)c3cc(OC)c(OC)c(OC)c3)C(c3ccc(C#N)cc3)C2)cc1OC (stereo not given),43.2%,52.4%,36.9%,36.1%,9.81% (active),-16% (active),22%,25.1%,-9.28% (active),5.75% (active),20.6%,39.5%,18.2%,-17.2% (active),49.3%,-3.96% (active),-13.3% (active),69.2%,-6.86% (active),26.7%
CCN1CCN(c2cc(-c3cn[nH]c3-c3cc(C)cc(OC)c3)nc(-c3cccnc3)n2)CC1,93.9%,99.7%,67.5%,101%,88.9%,75.6%,82.3%,58.1%,51.3%,75%,21.9%,91.9%,58.6%,61.2%,87.3%,99.9%,83%,84.8%,83.1%,19.2%
O=C(O)c1ccc(NC(=O)c2cccc(Nc3ccnc(C(F)(F)F)c3)c2)cc1,102%,99.8%,101%,107%,107%,87%,106%,97.9%,112%,116%,105%,93.5%,110%,103%,104%,88.8%,106%,98.7%,95.6%,96.5%
C[C@]12CC[C@@H]3c4ccc(O)c([N+](=O)[O-])c4CC[C@H]3[C@@H]1CC[C@@H]2NS(=O)(=O)c1ccc(C(F)(F)F)cc1,28%,53.7%,54.1%,56.2%,10.5%,-67.8% (active),19.5%,43%,98%,47.4%,6.98% (active),31%,-9.58% (active),-1.18% (active),36%,18.7%,62.4%,44%,34.2%,18%
Cc1ccc([N+](=O)[O-])cc1NC(=O)Nc1cccc(F)c1,42.2%,69.6%,98.3%,99.4%,47.2%,31.4%,57.9%,71.6%,138%,84.6%,31.4%,99.6%,93.4%,126%,100%,50.3%,85.1%,82%,67.7%,68.4%
Nc1c2ccccc2nc2ccccc12 (tested in a mixture with another compound),19.2%,11%,29.8%,25.8%,4.41% (active),-22.3% (active),4.37% (active),32.5%,2.36% (active),19.4%,15.3%,27%,15.9%,-2.81% (active),19.2%,24.4%,27.5%,-11.3% (active),17.1%,14.7%
O=C(CCc1nnc(SCc2ccccc2)s1)c1nc2ccccc2[nH]1,96.4%,102%,92.9%,105%,105%,84.4%,86.3%,91.2%,117%,107%,80.2%,83.8%,77.9%,108%,100%,92.1%,109%,111%,108%,81%
NCCCc1nnc(CCC(=O)c2nc3ccccc3[nH]2)o1,98.3%,108%,97.3%,112%,115%,103%,106%,103%,111%,115%,98.5%,82.2%,89.8%,116%,115%,98.4%,101%,113%,109%,90%
CC12CCC3C(CCC4CC(=O)/C(=C\O)CC43C)C1CCC(=O)O2 (stereo not given),98.8%,113%,108%,90.9%,115%,108%,106%,92.5%,150%,115%,104%,124%,111%,141%,108%,109%,111%,115%,95.2%,121%
N#CCNc1ccccc1N,86.6%,101%,82%,85.2%,101%,65.4%,92.2%,99%,90.2%,106%,97.3%,96.2%,101%,110%,102%,106%,103%,98.3%,93.4%,108%
CCC[C@H](N[C@@H](C)C(=O)N1[C@H](C(=O)O)C[C@@H]2CCCC[C@@H]21)C(=O)OCC,94.2%,105%,103%,123%,116%,102%,91.4%,103%,111%,111%,116%,94.2%,90.4%,114%,105%,111%,91.4%,97.9%,113%,99.3%
O=C1OCC/C1=C\OCCCO/C=C1\CCOC1=O,102%,103%,100%,122%,107%,98.3%,98.7%,102%,141%,115%,107%,95.2%,107%,117%,109%,106%,105%,106%,110%,98.1%
CC1=C(C(=O)Nc2ccccc2)C(c2ccc3c(c2)OCCO3)NC(=O)N1 (stereo not given),101%,102%,107%,104%,107%,104%,98.8%,100%,105%,114%,98.5%,96.9%,118%,116%,100%,114%,100%,102%,103%,106%
CC(=O)c1nc2ccccc2n1CCn1cc(CC(N)C(=O)O)c2ccccc21 (stereo not given),90.3%,102%,93.6%,97.7%,115%,96.9%,103%,115%,103%,104%,92.5%,100%,77.3%,120%,110%,110%,101%,110%,103%,96.3%
COc1ccccc1[C@H]1c2[nH]c3ccccc3c2C[C@H]2C(=O)N(CCCCCCC(=O)NO)CC(=O)N12,52.3%,91.6%,76.1%,50.2%,62.8%,10.5%,76.5%,89.4%,26.9%,43.7%,11.3%,-1.09% (active),66%,65.5%,94.3%,71.9%,40.2%,26.5%,36.3%,87.1%
Cc1ccccc1NC(=O)c1cc2ccccc2cc1O,10.9%,77.1%,24.6%,39.2%,38%,12.2%,39.3%,54.9%,119%,20.2%,10.9%,-6.19% (active),70.6%,22.2%,21.1%,86.4%,64.4%,68.1%,58.1%,48.5%

Compound,growth [1],growth [2],growth [3],growth [4],growth [5],growth [6],growth [7],growth [8],growth [9],growth [10],growth [11],growth [12],growth [13],growth [14],growth [15],growth [16],growth [17],growth [18],growth [19],growth [20]
O=c1cc(-c2cccnc2)oc2c1ccc1ccccc12,69.9%,91.5%,117%,88.6%,70.4%,62%,65.6%,81.3%,80.5%,88.6%,53.9%,156%,70.7%,68%,54.8%,70.1%,54.6%,82.9%,103%,72.7%
CN(C)c1ccc2[nH]c3c(C(N)=O)cc(=O)c(=O)c=3oc2c1,34.9%,87.7%,109%,20.7%,38.4%,11.2%,33.8%,80.4%,101%,71.9%,7.27% (active),87.7%,62.6%,52.1%,79.8%,78.9%,7.15% (active),91%,61.5%,24.8%
COc1ccc2[nH]c(-c3ccccc3)cc2c1,98.9%,96.5%,120%,115%,111%,74.1%,96.2%,103%,110%,101%,76.5%,122%,90%,100%,110%,105%,103%,87.5%,112%,97%
CC(C)C(=O)Cc1cnccn1,93.7%,110%,103%,106%,103%,109%,96.5%,109%,113%,111%,114%,111%,119%,106%,114%,91%,105%,97.8%,112%,107%
CN1COc2ccc3ccccc3c2C1,88.8%,93.7%,91.4%,80.1%,107%,90.3%,97.4%,91%,133%,107%,99.7%,111%,102%,107%,100%,96.1%,84.9%,107%,86.4%,106%
Cc1c(N(C)CS(=O)(=O)O)c(=O)n(-c2ccccc2)n1C,109%,102%,96.9%,92.7%,121%,89.8%,97.1%,91.5%,115%,112%,102%,94.1%,107%,115%,115%,98.9%,106%,108%,103%,103%
O=C(C(Br)Br)C(Br)C(Br)c1ccccc1 (stereo not given),90.1%,95%,109%,109%,104%,-33.3% (active),98.5%,107%,4.54% (active),87.4%,18.9%,-37.9% (active),109%,25.3%,116%,116%,97.2%,57.7%,81.5%,20.5%
O=C(Nc1ccc(C2=NCCCN2)cc1)Nc1ccc(C2=NCCCN2)cc1,67.4%,75%,94.5%,101%,88.8%,80.1%,99.9%,84.3%,128%,103%,76.1%,104%,112%,106%,96.8%,92.2%,80.1%,96.1%,92.7%,106%
COc1ccc(-c2csc(NC(=O)c3cc(OC)c(OC)c(OC)c3)n2)cc1,114%,94.1%,99.1%,91.2%,103%,107%,102%,102%,105%,112%,113%,96.2%,109%,87.9%,102%,91.9%,112%,98.5%,116%,107%
COc1ccc(OC)c(/C=C/c2nc(=S)n(-c3ccc(Cl)cc3)[nH]2)c1,48.7%,73.3%,100%,69.7%,38.9%,82.1%,66.3%,58.9%,104%,87.6%,22.4%,29.8%,87.2%,51.9%,73.7%,31.2%,39.5%,77.6%,31%,41.2%
COc1ccc(-c2nn(-c3ccccc3)cc2/C=C2\SC(=S)N(CCc3ccc(O)cc3)C2=O)cc1,89.2%,86.7%,88.6%,97.1%,81.7%,64.7%,81.2%,93.7%,108%,93.3%,66%,85.1%,75.4%,92.5%,81.4%,80.2%,87.2%,93.7%,91.3%,77.7%
CCn1c2c(c3ccccc31)SC1c3cccn3CCN1C2=S (stereo not given),93.7%,108%,89.8%,103%,98.9%,82.1%,88.5%,102%,109%,102%,105%,112%,96.7%,151%,96.4%,106%,97.9%,98%,94.4%,82.3%
O=C(Nc1ccc(Cl)cc1)Nc1ccc(Nc2nncc3ccccc23)cc1,12.5%,33.3%,64.3%,38.7%,9.89% (active),11.9%,20.1%,50.4%,18.6%,33.7%,9.49% (active),38.5%,36.6%,65.7%,42.4%,17.8%,33%,15.3%,19.3%,18.3%
CC1SC(c2c(Cl)cccc2Cl)N(NC(=O)c2[nH]c3ccc(F)cc3c2-c2ccccc2)C1=O (stereo not given),48%,58.5%,4.84% (active),-44.6% (active),8.08% (active),69%,-1.11% (active),33.8%,35.1%,24.1%,71.6%,1.97% (active),0.445% (active),26.5%,44.3%,6.65% (active),71.5%,93.9%,62.8%,65.1%
CCOC(=O)c1c(C)nc(C)c(C(=O)OCC)c1-c1cccnc1,101%,106%,108%,94.6%,101%,95.8%,103%,94.5%,101%,116%,92.4%,111%,113%,131%,106%,112%,97.1%,108%,95%,97%
O=C(OC[C@H]1O[C@H](OC(=O)c2cc(O)c(O)c(OC(=O)c3cc(O)c(O)c(O)c3)c2)[C@H](OC(=O)c2cc(O)c(O)c(OC(=O)c3cc(O)c(O)c(O)c3)c2)[C@@H](OC(=O)c2cc(O)c(O)c(OC(=O)c3cc(O)c(O)c(O)c3)c2)[C@@H]1OC(=O)c1cc(O)c(O)c(OC(=O)c2cc(O)c(O)c(O)c2)c1)c1cc(O)c(O)c(OC(=O)c2cc(O)c(O)c(O)c2)c1,19%,7.2% (active),19.3%,46.2%,11.6%,-11% (active),34%,18.5%,55.1%,30.3%,31.5%,49%,23.5%,-12.7% (active),27.2%,9.95% (active),29.3%,60.2%,17.6%,28.6%
